Experimental data from PubChem BioAssay (NCATS).
Records with an inconclusive call do not appear. Where a call stands in place of a potency, no number is given. Activity calls are given as the source filed them. Calls follow the shape of the dose curve; as a rule, active = well fitted inhibition curve with a large enough effect; inconclusive = small, poorly fitted or top-dose-only effect; inactive = no such curve, though single readings can be large or run the other way.

Assay: Primary qHTS for small molecule stabilizers of the endoplasmic reticulum resident proteome: Secreted ER Calcium Modulated Protein (SERCaMP) assay (AID 1508630)
Settings: SH-SY5Y GLuc-SERCaMP (Gaussia luciferase released on ER calcium loss) secretion, thapsigargin, luminescence; series mostly up to 38.4 µM
Source text: Assay Provider: Brandon K. Harvey Ph.D.
National Institute on Drug Abuse, National Institutes of Health, Baltimore, MD
Endoplasmic reticulum (ER) dysregulation is associated with human pathologies including neurodegenerative, cardiovascular, muscular, and diabetic conditions. Maintenance of ER calcium is critical for functions of the ER and its depletion can lead to loss of ER resident proteins, in a process termed exodosis. Therapeutic compounds capable of attenuating the redistribution of ER proteins under pathological conditions may slow or stop disease progression. To identify such compounds, we performed a quantitative high-throughput screen (qHTS) using the SERCaMP assay, which monitors secretion of ER resident proteins triggered by calcium depletion.
SERCaMP was initially developed as a reporter of ER calcium homeostasis using a Gaussia luciferase with a modified signal peptide and carboxy-terminus (GLuc-SERCaMP), modifications that confer secretion of the reporter in response to ER calcium depletion (Henderson et al., 2014). The assay was used to screen 9,501 compounds, including a collection of drugs approved by the FDA (US), EMA (EU), NHI (Japan), and HC (Canada) regulatory agencies (Huang et al., 2011). Since the SERCaMP reporter reflects the exodosis phenomenon (Trychta et al., 2018a), compounds identified in the screen have the potential to prevent exodosis by different mechanisms such as stabilizing ER calcium or augmenting ERS retrieval.
1. Henderson, M.J., Wires, E.S., Trychta, K.A., Richie, C.T., and Harvey, B.K. (2014). SERCaMP: a carboxy-terminal protein modification that enables monitoring of ER calcium homeostasis. Mol Biol Cell 25, 2828-2839.
2. Huang, R., Southall, N., Wang, Y., Yasgar, A., Shinn, P., Jadhav, A., Nguyen, D.T., and Austin, C.P. (2011). The NCGC pharmaceutical collection: a comprehensive resource of clinically approved drugs enabling repurposing and chemical genomics. Sci Transl Med 3, 80ps16.
3. Trychta, K.A., Back, S., Henderson, M.J., and Harvey, B.K. (2018a). KDEL Receptors Are Differentially Regulated to Maintain the ER Proteome under Calcium Deficiency. Cell Rep 25, 1829-1840 e1826.
SEQUENCE No. (1, 2, 3, etc.); […] (e.g., Cells, Incubation, Reagent, etc.); VALUE and DESCRIPTION.
1; Reagent; 5 uL; 1000 SH-SY5Y cells per wells
3; Compound; 23 nL; Control inhibitor / compound library
5; Reagent; 100 nM; Thapsigargin
7; Reagent; 1 uL; 0.5x coelenterazine
8; Detection; Luminescence; ViewLux imaging system
NOTES (numbers refer to sequence above)
1; SH-SY5Y human neuroblastoma cells stably expressing GLuc-SERCaMP (SH-SY5Y-GLuc-ASARTDL) cells were seeded in 1,536 well white tissue culture treated plates (Corning, Cat# 7464) in DMEM-high glucose-sodium pyruvate (ThermoFisher Scientific, Cat #10569) supplemented with 10% bovine growth serum (Hyclone), 10 U/ml penicillin (Gibco), 10 ug/ml streptomycin (Gibco), and 20 mM HEPES.
2; Assay plates were incubated for 5 hour at 37C in a humidified incubator containing 5% CO2.
3; qHTS libraries (23 nl, final concentrations of 1.53 uM, 7.67 uM, 38.3 uM) or controls (neutral control: DMSO, positive control: dantrolene) were added using a Kalypsis pin-tool Robotic System equipped with 1536 pinheads.
4; Cells were then incubated for 16 hours at 37C, 5% CO2.
5; Thapsigargin was added at 100 nM to deplete ER calcium stores.
6; Cells were incubated for 4 hour (37 °C, 5% CO2)
7; Gaussia luciferase in the medium was measured by adding 1 ul of 0.5x coelenterazine (final concentration 0.07x) prepared in Gaussia Luciferase Glow Assay Buffer (Pierce), without addition of the Cell Lysis Buffer Reagent.
8; Luminescence was measured using a ViewLux […] CCD imaging system (Perkin Elmer) equipped with clear filters. […] The same controls were also used for the calculation of the Z' factor, a measure of assay quality control, as previously described (Zhang et al., 1999). […]
For `CN1CCN(CCOc2cc(OC3CCOCC3)c3c(Nc4c(Cl)ccc5c4OCO5)ncnc3c2)CC1`, the Potency was “inactive”. In the case of `CCC(=O)NC[C@H](Cc1ccc(OCCc2nc(-c3ccccc3)oc2C)cc1)NC(C)=CC(=O)c1ccc(C(F)(F)F)cc1`, the Potency was “inactive”. With `O=C(Nc1c(Cl)cncc1Cl)c1ccc(OC(F)F)c(OCC2CC2)c1` the Potency was “inactive”. In the case of `CCC(=O)O[C@]1(C(=O)CO)CC[C@H]2[C@@H]3CCC4=CC(=O)CC[C@]4(C)[C@@H]3CC[C@@]21C`, the Potency was “inactive”. In the case of `COc1ccc2c(Oc3ccc(NC(=O)c4c(C)n(CC(C)(C)O)n(-c5ccccc5)c4=O)cc3F)ccnc2c1`, the Potency was “inactive”. In the case of `C=C1C(=O)OC(CCCCCCCC)C1C(=O)O` (stereo not given), the Potency was “inactive”. With `CO[C@H]1C=CC=C(C)C(=O)NC2=CC(=O)C(NCCN(C)C)=C(C[C@@H](C)C[C@H](OC)[C@@H](O)[C@@H](C)C=C(C)[C@@H]1OC(N)=O)C2=O` the Potency was “inactive”. With `CC(C)C[C@H](CC(=O)O)C(=O)N[C@@H](Cc1c[nH]c2ccccc12)C(=O)N[C@@H](C)c1ccccc1` the Potency was “inactive”. In the case of `O=C1NC(=O)C(c2ccccc2)(c2ccccc2)N1`, the Potency was “inactive”. With `CNC(=O)c1ccccc1Sc1ccc2c(C=Cc3ccccn3)n[nH]c2c1` the Potency was “inactive”. With `CC(C)(C)C(=O)Oc1ccc2c(c1)nc(NC(=O)c1cccc([N+](=O)[O-])c1)n2CCCO` the Potency was “inactive”. In the case of `COCCOC(=O)C1=C(C)NC2=C(C(=O)CC(c3ccccc3OC)C2)C1c1cccc(O)c1` (stereo not given), the Potency was “inactive”. With `NC1CCC(Nc2nc(Nc3ccc(C(=O)N4CCCCC4)cc3)c3ncn(-c4cccc(F)c4)c3n2)CC1` (stereo not given) the Potency was “inactive”. For `CCOC(CN1C(=O)[C@](CC(=O)Nc2ccc(C)cc2)(NC(=O)Nc2ccc(C)cc2)c2ccccc21)OCC`, the Potency was “inactive”. In the case of `CC(=O)c1ccc(S(=O)(=O)NC(=O)NC2CCCCC2)cc1`, the Potency was “inactive”. For `O=C(N[C@@H](c1ccccc1)[C@@H]1CCCCN1)c1cccc(C(F)(F)F)c1Cl`, the Potency was “inactive”. In the case of `COC[C@@H](c1ccc(C(F)(F)F)cc1)N1CCN(C2(C)CCN(C(=O)c3c(C)ncnc3C)CC2)C[C@H]1C`, the Potency was “inactive”. With `C[C@]12CC[C@@H]3c4ccc(O)cc4C[C@@H](CCCCCCCCCS(=O)CCCC(F)(F)C(F)(F)F)[C@H]3[C@H]1CC[C@H]2O` (stereo not given in full) the Potency was “inactive”. For `COc1cc(O)c2c(c1)C(=O)c1cc(C)cc(O)c1C2=O`, the Potency was “inactive”. For `NC1=N[C@@]2(c3cc(NC(=O)c4ccc(F)cn4)ccc3F)COC[C@@H]2CS1`, the Potency was “inactive”. In the case of `CCCNC(=O)NS(=O)(=O)c1ccc(Cl)cc1`, the Potency was “inactive”. For `Cc1ccccc1C(C(=O)NC1CCCCC1)N(C(=O)Cn1ccnc1C)c1cccc(F)c1` (stereo not given), the Potency was “inactive”. In the case of `CCCCCN(C)CCC(O)(P(=O)(O)O)P(=O)(O)O`, the Potency was “inactive”. For `NC(=O)c1cccc(-c2cc(Nc3ccc(OC(F)(F)F)cc3)ncn2)c1`, the Potency was “inactive”. With `Cc1nc(N)sc1-c1ccnc(Nc2ccc(N3CCOCC3)cc2)n1` the Potency was “inactive”. With `Cc1ccc(Nc2cc(-c3cccc(N4C(=O)c5ccccc5C4=O)c3)ncn2)cc1NS(C)(=O)=O` the Potency was “inactive”. In the case of `Clc1ccc(C(c2ccc(Cl)cc2)n2cc[n+](CC(OCc3ccc(Cl)cc3Cl)c3ccc(Cl)cc3Cl)c2)cc1` (stereo not given), the Potency was “inactive”. For `C[C@@H](O)[C@H]1C(=O)N2C(C(=O)O)=C(S[C@@H]3CN[C@H](C(=O)N(C)C)C3)[C@H](C)[C@H]12`, the Potency was “inactive”. With `NC(CO)(CO)CCc1ccc(Sc2cccc(OCc3ccccc3)c2)cc1Cl` the Potency was “inactive”. For `CCOC1OC(=O)C[C@H]1NC(=O)[C@@H]1CCCN1C(=O)[C@@H](NC(=O)c1ccc(N)c(Cl)c1)C(C)(C)C` (stereo not given in full), the Potency was “inactive”. For `Nc1ncnc2ccccc12`, the Potency was “inactive”. For `c1ccc2c(-c3cnn4cc(-c5ccc(N6CCNCC6)cc5)cnc34)ccnc2c1`, the Potency was “inactive”. With `COc1cccc(-c2cc(=O)c3ccccc3o2)c1N` the Potency was “inactive”. In the case of `O=C(OCC#CCSc1nnc(-c2cccc3ccccc23)o1)c1cc2ccccc2s1`, the Potency was “inactive”. For `COc1ccccc1N1CCN(CCCNc2cc(=O)n(C)c(=O)n2C)CC1`, the Potency was “inactive”. In the case of `CC(=O)CCCCn1c(=O)c2c(ncn2C)n(C)c1=O`, the Potency was “inactive”. For `CN[C@@H](C)C(=O)N[C@H]1CN(C(=O)CC(C)C)CC[C@H]2CC[C@@H](C(=O)NC(c3ccccc3)c3ccccc3)N2C1=O`, the Potency was “inactive”. In the case of `O=c1cc(CN2CCOCC2)occ1OCCCCCSc1ccnc2cc(C(F)(F)F)ccc12`, the Potency was “inactive”. With `O=C(O)c1cc(O)c2c(c1)C(=O)c1cccc(O)c1C2=O` the Potency was “inactive”. For `O=C1NCC2(CCN(CCc3ccccc3)CC2)O1`, the Potency was “inactive”.
